This is an account of results in PubChem BioAssay (EPA / NIEHS).

The source made the active and inactive calls. How the source made its calls: active means hit-call score of the fitted dose curve at least 0.9, where 1 is the maximum; inactive means score below 0.9.

This test can be described thus: ATG_TGFb_CIS: Attagene CIS-FACTORIAL HepG2 Assay for human Transforming Growth Factor (TGF) (AID 2282967). Particulars: HepG2 Attagene CIS TGFb reporter, mRNA transcription; actives raise or lower the signal. Put shortly:
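Cells were dosed for 24 hours, after which total RNA was reverse-transcribed and reporter sequences amplified, labeled and sized by capillary electrophoresis. Activity was fitted in both directions against DMSO.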
As to `Cc1cc(C)cc(C)c1`, the result was inactive. In general, AC50 refers to the concentration giving half of the maximal activity seen. Consider `CC(C)N(C(=O)CCl)c1ccccc1`, for which the concentration at half-maximal activity (AC50) is 8.03 µM (active). `BrCC(Br)c1ccccc1` (centres undefined): the outcome was inactive.

For the compound `CCOC(=O)CCN(SN(C)C(=O)Oc1cccc2c1OC(C)(C)C2)C(C)C`, the compound was called inactive. On to `CCCCOC(=O)COC(=O)c1ccccc1C(=O)OCCCC`, for which the call was inactive. Still for that read-out and setting: the same measure for `Clc1cccc(Cl)c1Cl`: “inactive”; for `CC(C)[N+](=O)[O-]`: “inactive”. On the same count and under the same terms, as for `Cc1cc(SCc2sc(-c3ccc(C(F)(F)F)c(F)c3)nc2C)ccc1OCC(=O)O`, the entry is “inactive”. With `O=C(CBr)c1ccc(O)cc1`, the result was inactive. Take `CCOP(=S)(OCC)O/N=C(\C#N)c1ccccc1`: the result was inactive. Same read-out and setting: as for `CCN(CC)C(=O)C(Cl)=C(C)OP(=O)(OC)OC`, the entry is “inactive”; as for `O=C(O)CC(O)(CC(=O)O)C(=O)O`, “inactive”.

Regarding `ClCc1ccccc1Cl`, the compound was classed as inactive. As for `CCCCCCCCBr`, the call was inactive. Still for that read-out and setting: as for `N#Cc1ccccc1Cl`, the entry is “inactive”; as for `O=C1C=CC(=O)c2ccccc21`, “inactive”. On the same count and under the same terms, as for `COc1nn(C(=O)NS(=O)(=O)c2ccccc2OC(F)(F)F)c(=O)n1C`, the entry is “inactive”; as for `N#Cc1ccc(Cl)cc1`, “inactive”. Still for that read-out and setting: the same measure for `NNCCO`: “inactive”.

Regarding `O=[N+]([O-])c1ccc(Cl)c([N+](=O)[O-])c1`, the concentration at half-maximal activity (AC50) was 3.71 µM (active).

With `C=CC(Cl)CCl` (centres undefined), the result was inactive. For `O=C(O)COc1cc(Cl)c(Cl)cc1Cl`, the outcome was inactive. Same read-out and setting: the same measure for `C[C@H]1C(=O)O[C@@H]2CCN3CC=C(COC(=O)[C@](C)(O)[C@]1(C)O)[C@H]23`: “inactive”. Same read-out and setting: as for `CN(C)[C@@H]1C(=O)C(C(N)=O)=C(O)[C@@]2(O)C(=O)C3=C(O)c4c(O)ccc(Cl)c4[C@@](C)(O)[C@H]3C[C@@H]12`, the entry is “inactive”. The same measure, in the same setting: the same measure for `CN(N=O)C(N)=O`: “inactive”; for `OC[C@@H](O)[C@H]1O[C@@H]2O[C@H](C(Cl)(Cl)Cl)O[C@@H]2[C@H]1O`: “inactive”. Take `OCCCCO`: the outcome was inactive. Take `CCCCCCCCCCCCCCC(Br)C(=O)O` (centres undefined): the concentration at half-maximal activity (AC50) is 162 µM (active).

Regarding `OC[P+](CO)(CO)CO`, the call was inactive. Still for that read-out and setting: as for `C=CCOC(N)=O`, the entry is “inactive”; as for `O=CCCl`, “inactive”. Still for that read-out and setting: the same measure for `N#CS`: “inactive”. Turning to `CCOC(=O)CC(=O)CCl`, the half-maximal activity concentration (AC50) is 36.1 µM (active). As to `CCC(C)(C#N)N=NC(C)(C#N)CC` (centres undefined), the call was inactive. The same measure, in the same setting: as for `CC(C)C(C)(N)C#N` (centres undefined), the entry is “inactive”. On the same count and under the same terms, as for `CCC[CH2][Sn]([CH2]CCC)([CH2]CCC)[CH2]CCC`, the entry is “inactive”.

`N#CCC#N`: the outcome was inactive.

Regarding `FC(F)OCC(F)(F)C(F)(F)F`, the call was inactive.

Turning to `C[As+](C)(C)CC(=O)[O-]`, the outcome was inactive.
